Compound activity deposited in PubChem BioAssay by National Center for Advancing Translational Sciences (NCATS).
The list is not random: actives were taken first. Their share in the collection is about 19%.
DT40 TDP1 no CPT: qHTS for Inhibitors of human tyrosyl-DNA phosphodiesterase 1 (TDP1): qHTS in cells in absence of CPT; DT40 Tdp1-/- hTDP1 cells, no CPT, ATP luminescence, 48 h; Potency, µM (top dose mostly 46.2 µM), for the others: top-dose activity change, negative = growth inhibition, actives largely listed as inhibitors; 15% of 420,000 active; note: potency is the fitted concentration of half-maximal effect; nearly all actives have a fitted effect of over 55% in size
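Chicken DT40 Tdp1-/- cells stably complemented with human TDP1 were seeded at 400 cells/well with DMSO in place of 20 nM camptothecin. After compound pinning, cells grew at least 48 hr at 37 °C; viability read by CellTiter-Glo luminescence.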
Giardia kill: kills Giardia lamblia | Giardia lamblia trophozoite viability | activity change, % at 7.66 µM, hits read low | 0.15% of 340,000 active | AID 540267; in the data active = activity change below about -80%; inconclusive = between about -30% and that limit;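 note: parasites exposed to compound for two days anaerobically before the ATP read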
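ATP-content bioluminescence gauges trophozoite survival. Cells (100/well) receive compound and incubate anaerobically for 48 hrs at 37 deg C; detection reagent follows for 15-30 min at room temperature.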
IL1B secr inh: inflammasome signaling inhibition, IL-1 beta readout; THP-1 LPS/ATP IL-1B secretion, AlphaLISA, 16 h; hits give low values; activity change, % at 57.5 µM; 4.7% of 360,000 active; AID 743279; in the data active = activity change below about -50%; inconclusive = mostly about -30% to -49%
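Secreted IL-1B measured by AlphaLISA bead assay after 16 h compound exposure of THP-1 cells; compounds (final up to 57.5 uM) added 1 h before LPS (250 ng/mL) and ATP (1.25 mM) stimulation; lower signal means less secretion.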
DT40 TDP1 CPT: DT40-hTDP1 cell growth loss with CPT. chicken DT40 Tdp1-/-;hTDP1 cells + 20 nM CPT, ATP luminescence, 48 h. Potency, µM (highest dose often 46.2 µM), without a hit: at the highest dose activity change, negative = growth inhibition, actives largely listed as inhibitors. 12% of 420,000 active. AID 686979; note: potency is the fitted concentration of half-maximal effect; nearly all actives have a fitted effect of over 55% in size
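Chicken DT40 Tdp1-/- cells complemented with human TDP1, 400 cells/well, exposed to compounds plus 20 nM camptothecin for at least 48 h at 37 C; viability read as ATP content by CellTiter-Glo luminescence.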
TDP1 block: TDP1 (human) enzyme inhibition; recombinant TDP1, AlphaScreen DNA substrate cleavage; Q9NUW8; Potency, µM (series often up to 130 µM), inactives show at the highest dose activity change, negative = inhibition, hits mostly inhibitors; 0.28% of 350,000 active; note: potency is the fitted concentration of half-maximal effect; nearly all actives have a fitted effect of over 40% in size
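Recombinant E. coli-expressed Tdp1 (1 nM) preincubated with compound 15 min at RT, then 5'-biotin/3'-phosphotyrosine-FITC DNA substrate (15 nM) added for 5 min. AlphaScreen beads (10 ug/ml) added, 10 min RT; tyrosine-FITC cleavage read as signal loss.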
ELG1 repair inh: inhibitors of ELG1-dependent DNA repair in HEK293T cells; HEK293T ELG1-luciferase reporter, luminescence, 16 h; DNA damage induced by 5-fluorouridine; 2.3% of 330,000 active; Potency, µM (titrated, usually from 46.1 µM), for the others: at the top dose activity change, negative = inhibition, hits mostly inhibitors; note: potency is the fitted concentration of half-maximal effect; nearly all actives have a fitted effect of over 55% in size
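Luminescence from the luciferase reporter, measured 30 min after ONE-Glo reagent at room temperature, was the read-out. Beforehand, 2,000 cells per well were exposed for 16 hr at 37 °C to 5-fluorouridine together with compound or vehicle.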
ELG1 FLuc counter: luciferase inhibition in cell-free luciferin readout for ELG1 hits; 3% of 350 active; Potency, µM (titrated, usually from 46.1 µM), inactives show at the top dose activity change, negative = inhibition, usual class: inhibitors; shares compounds with ELG1 repair inh; cell-free firefly luciferase luminescence counter-screen, ViewLux; AID 624247; note: potency is the fitted concentration of half-maximal effect
ELG1-Luc inh: human ELG1 repair inhibition, luciferase-tagged ELG1 confirmation; shares compounds with ELG1 repair inh; HEK293T ELG1-luciferase levels, luminescence; cells co-treated with 5-fluorouridine; Potency, µM (series often up to 46.1 µM), for inactives: top-dose activity change, negative = inhibition, actives largely listed as inhibitors; 68% of 670 active; AID 624248; note: potency is the fitted concentration of half-maximal effect; nearly all actives have a fitted effect of over 55% in size
Target sequence (Q96QE3 whole entry, looked up): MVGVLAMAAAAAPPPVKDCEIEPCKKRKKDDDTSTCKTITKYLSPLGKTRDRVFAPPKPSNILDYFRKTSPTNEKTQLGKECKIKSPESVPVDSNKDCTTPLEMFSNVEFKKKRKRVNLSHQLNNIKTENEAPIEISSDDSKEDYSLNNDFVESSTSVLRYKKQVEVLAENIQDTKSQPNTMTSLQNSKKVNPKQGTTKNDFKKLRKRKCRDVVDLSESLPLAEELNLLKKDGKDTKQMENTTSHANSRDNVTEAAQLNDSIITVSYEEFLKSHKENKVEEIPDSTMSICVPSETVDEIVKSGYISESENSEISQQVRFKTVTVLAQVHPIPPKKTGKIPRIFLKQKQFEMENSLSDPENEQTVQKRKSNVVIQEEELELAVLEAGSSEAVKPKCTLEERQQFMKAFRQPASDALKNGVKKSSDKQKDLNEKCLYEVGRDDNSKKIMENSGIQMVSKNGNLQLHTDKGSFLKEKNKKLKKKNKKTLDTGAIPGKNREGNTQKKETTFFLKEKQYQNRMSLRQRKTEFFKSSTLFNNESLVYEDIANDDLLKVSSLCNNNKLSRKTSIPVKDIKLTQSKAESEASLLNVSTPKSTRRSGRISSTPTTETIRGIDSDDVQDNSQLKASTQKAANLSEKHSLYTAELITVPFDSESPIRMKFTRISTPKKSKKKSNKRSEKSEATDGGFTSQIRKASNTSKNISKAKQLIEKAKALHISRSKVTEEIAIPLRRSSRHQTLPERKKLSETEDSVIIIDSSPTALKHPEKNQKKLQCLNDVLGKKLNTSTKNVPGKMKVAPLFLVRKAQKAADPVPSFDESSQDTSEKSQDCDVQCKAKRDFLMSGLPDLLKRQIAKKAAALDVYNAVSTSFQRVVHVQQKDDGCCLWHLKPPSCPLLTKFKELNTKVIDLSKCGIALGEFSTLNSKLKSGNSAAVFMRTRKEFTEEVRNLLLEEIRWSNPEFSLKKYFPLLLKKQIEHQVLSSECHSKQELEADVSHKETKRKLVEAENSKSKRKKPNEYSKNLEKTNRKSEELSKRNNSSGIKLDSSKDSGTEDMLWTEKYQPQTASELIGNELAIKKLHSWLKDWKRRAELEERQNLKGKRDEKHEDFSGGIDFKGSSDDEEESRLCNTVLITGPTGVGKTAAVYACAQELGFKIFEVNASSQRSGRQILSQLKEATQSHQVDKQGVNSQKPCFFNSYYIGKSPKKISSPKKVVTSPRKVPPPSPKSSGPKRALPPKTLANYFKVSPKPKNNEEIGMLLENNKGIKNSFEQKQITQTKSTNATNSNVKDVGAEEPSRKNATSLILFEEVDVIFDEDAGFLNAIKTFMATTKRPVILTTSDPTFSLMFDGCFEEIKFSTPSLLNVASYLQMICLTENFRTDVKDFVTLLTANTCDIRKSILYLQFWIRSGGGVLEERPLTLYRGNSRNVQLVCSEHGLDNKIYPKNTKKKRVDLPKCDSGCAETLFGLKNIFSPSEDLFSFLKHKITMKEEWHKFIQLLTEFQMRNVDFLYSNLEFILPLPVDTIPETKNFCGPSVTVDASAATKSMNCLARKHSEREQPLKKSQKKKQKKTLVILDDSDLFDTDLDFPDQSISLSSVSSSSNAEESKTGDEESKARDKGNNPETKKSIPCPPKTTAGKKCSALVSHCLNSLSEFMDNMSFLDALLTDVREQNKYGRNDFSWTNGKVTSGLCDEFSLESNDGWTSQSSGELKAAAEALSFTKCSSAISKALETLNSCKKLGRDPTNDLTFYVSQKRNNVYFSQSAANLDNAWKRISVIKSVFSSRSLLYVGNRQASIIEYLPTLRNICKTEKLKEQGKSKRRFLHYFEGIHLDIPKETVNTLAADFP
ELG1-Luc MMS: inhibits ELG1-dependent repair under MMS stimulation in HEK293T cells; shares compounds with ELG1 repair inh; HEK293T luciferase-tagged ELG1 level, MMS stimulated; Potency, µM (top dose mostly 46.1 µM), inactives show at the top dose activity change, negative = inhibition, usual class: inhibitors; 53% of 670 active; AID 624249; note: potency is the fitted concentration of half-maximal effect; nearly all actives have a fitted effect of over 60% in size
ELG1 5-FU: confirmation of ELG1 repair inhibitors: viability with 5FU; shares compounds with ELG1 repair inh; cell viability with 5-FU, ELG1-dependent repair; Potency, µM (top dose mostly 46.1 µM), without a hit: top-dose activity change, negative = viability loss, actives largely listed as cytotoxic; 670 tested, under 10 active; AID 624250;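 note: ELG1-luc HEK293T cells cotreated with 5-fluorouridine at 10 µM final; potency is the fitted concentration of half-maximal effect; viability measured 16 h after compound addition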
ELG1 MMS cell: confirmation of ELG1 repair inhibitors: viability with MMS | 33% of 670 active | Potency, µM (series often up to 46.1 µM), for inactives: at the top dose activity change, negative = viability loss, most hits filed as cytotoxic | AID 624251 | shares compounds with ELG1 repair inh | Cell viability with MMS, ELG1-dependent DNA repair;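 note: ELG1-luc HEK293T cells co-treated with 10 µM MMS; potency is the fitted concentration of half-maximal effect; viability read 16 h after compound addition; nearly all actives have a fitted effect of over 60% in size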
ELG1 unstim viab: counter-screen for ELG1 repair inhibitors: unstimulated cell viability | shares compounds with ELG1 repair inh | cell viability counter-screen, unstimulated, luminescence | Potency, µM (titrated, usually from 45.9 µM), without a hit: top-dose activity change, negative = loss of viability, hits mostly cytotoxic | 8% of 900 active;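 note: potency is the fitted concentration of half-maximal effect; compound exposure lasted 16 hours before reading; nearly all actives have a fitted effect of over 55% in size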
FLuc biochem: inhibits purified firefly luciferase, counter-screen for ELG1 hits | Potency, µM (highest dose often 57.5 µM), inactives show at the top dose activity, negative = inhibition, actives largely listed as inhibitors | AID 624253 | 10% of 350 active | shares compounds with ELG1 repair inh | purified firefly luciferase, luminescence counter-screen; note: potency is the fitted concentration of half-maximal effect
An asterisk follows results filed as active; ? = inconclusive; · = no result given; [ ] = dose if it differs, or a comment. Unless noted, calls come from the whole dose curve; as a rule, active = well fitted curve in the direction sought with a large enough effect; inconclusive = small, poorly fitted or top-dose-only effect, or another doubt; inactive = no such curve, though single readings can be large; an effect the other way counts as inactive or inconclusive. % is set by controls: 0 for no effect and ±100 for the full control effect.

SMILES | DT40 TDP1 no CPT | Giardia kill | IL1B secr inh | DT40 TDP1 CPT | TDP1 block | ELG1 repair inh | ELG1-Luc inh | ELG1-Luc MMS | ELG1 5-FU | ELG1 MMS cell | ELG1 unstim viab | others
COC(=O)C1=C(c2ccc(S(C)(=O)=O)cc2)C[C@@H]2CC[C@H]1N2C(=O)N1CCC(C)CC1 | ? | 35 | 7 | ? | · | · | · | · | · | · | ·
NC[C@H](CS(=O)(=O)O)c1ccc(Cl)cc1 | -1% | · | · | 22% | 14%[56.1 µM] | · | · | · | · | · | ·
CCOC(=O)c1ccc(NC(=O)c2nc[nH]c2C(=O)NCCNC(=O)c2[nH]cnc2C(=O)Nc2ccc(C(=O)OCC)cc2)cc1 | 3.7µM* | -4 | 13 | 2.9µM* | 1% | 0.52µM* | 0.79µM* | 1.4µM* | ? | ? | -21% | ELG1 FLuc counter=?;FLuc biochem=?
Cn1sc(Cl)cc1=O | -13% | · | · | 13% | · | · | · | · | · | · | ·
CC1C(OC(=O)CCC(=O)NC(C)(C)CO)O[C@H]2OC3(C)CC[C@H]4[C@H](C)CCC1C24OO3 (stereo not given in full) | 0.037µM* | 24 | -68* | 0.82µM* | · | 1.2µM* | ? | ? | -5% | ? | ?
